The text below walks through data of PubChem BioAssay (Tox21).

A short description of assay [1]: Nuclear factor erythroid 2-related factor 2/antioxidant responsive element (Nrf2/ARE) small molecule agonists: luciferase reporter gene qHTS assay in human keratinocytes (AID 1919969; further: nearly all actives have a fitted effect of over 35% in size; further: potency means the concentration at half of the fitted maximal effect). (In general: In a reporter assay the amount or activity of a reporter protein is the signal.)
Assay [2] deals with Gonadotropin-releasing hormone receptor (Homo sapiens) (UniProt P30968). Kind of assay: Human gonadotropin-releasing hormone receptor (GnRHR) small molecule agonists, calcium flux assay in GnRHR-HEK293 cells (AID 1920063). Further: nearly all actives have a fitted effect of over 35% in size. Further: potency means the concentration at half of the fitted maximal effect. A digest of the protocol:
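Calcium-dye fluorescence, Ex/Em=480/540, recorded every 1 sec over 3 min after compound addition to GnRHR-HEK293 cells. Cells had been seeded 18 hours earlier and dye-loaded for 1 hour at 37 C. Fifteen concentrations, triplicates.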
A general note: Calcium assays in cells follow changes in intracellular calcium, usually with a dye or a luminescent sensor.

The target in assay [3] is KiSS-1 receptor (Homo sapiens) (UniProt Q969F8). As to the kind of experiment: Human kisspeptin (KISS1R) small molecule agonists, calcium flux assay in KISS1R-HEK293 cells (AID 1920064; active means well fitted activation curve with a large enough effect in the repeat runs). A digest of the protocol: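 Calcium flux read-out: kinetic fluorescence at Ex/Em=480/540, 1 s intervals over 3 min, after pin-tool compound addition to dye-loaded KISS1R-HEK293 cells. Fifteen concentrations, triplicates.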

A short description of assay [4]: G protein-coupled receptor (GPCR) small molecule agonists, calcium flux assay: HEK293 wild type cell line counter screen (AID 1920065). The procedure, abridged: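 Agonist mode; 18 h seeding at 37 C, 1 h dye load at 37 C; compounds pinned from DMSO, ATP as positive control; kinetic fluorescence 480/540 nm, 3 min, 1 s reads; 15 concentrations, triplicate.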
Assay [5] is described as follows: p53 small molecule agonists, cell-based qHTS assay with human liver microsomes (AID 1963577). Further: potency means the concentration at half of the fitted maximal effect. A digest of the protocol: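 In this qHTS, p53 response-element beta-lactamase cells receive test compound together with a microsome/NADPH activating system (0.5 mg/mL final each) and are incubated 16 h at 37 C before LiveBLAzer fluorescence detection.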
On the technique in general: In qHTS, concentration-response curves come from the screen itself.

A short description of assay [6]: p53 small molecule agonists, cell-based qHTS assay with rat liver microsomes (AID 1963578). A digest of the protocol:
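Agonist mode in p53RE-bla reporter cells, with compounds co-incubated 16 h at 37 C alongside 0.5 mg/mL rat liver microsomes and 0.5 mg/mL NADPH (final), followed by a 2 h LiveBLAzer detection step.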

Assay [7] can be described thus: p53 small molecule agonists, cell-based qHTS assay: qHTS cell viability counter screen (AID 1963581). Further: nearly all actives have a fitted effect of over 45% in size. A digest of the protocol:
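Cytotoxicity read-out: ATP-based luminescence (CellTiter-Glo, 30 min RT) measured in the same wells as the p53 reporter assay, HCT-116 p53RE-bla cells, 16 h compound exposure at 37 C.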

The nature of assay [8]: p53 small molecule agonists, cell-based qHTS assay (AID 1963582; active means well fitted activation curve with a large enough effect in the signal ratio in the repeat runs, not every such curve was filed as active; the % refers to the signal ratio). A digest of the protocol: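 Fluorescence intensity read-out of a beta-lactamase reporter under a p53 response element. Cells were exposed to DMSO-dissolved compounds for 16 h at 37 C, then developed with FRET substrate for 2 h at RT.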
In assay [9] the target is 5-hydroxytryptamine receptor 2A (Homo sapiens) (UniProt P28223). Kind of assay: 5-hydroxytryptamine receptor 2A (HTR2A) small molecule antagonists, cell-based qHTS assay (AID 1963586). Further: nearly all actives have a fitted effect of over 45% in size. Further: potency means the concentration at half of the fitted maximal effect. The procedure, abridged: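 CHO cells stably expressing human HTR2A were plated for 18 h at 37 C, then loaded with calcium dye for 1 h. Compounds were preincubated 5 min at room temperature before DOI (4 nM solution) was added. Kinetic fluorescence was read for 3 min.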

For assay [10] the target is unchanged. As to the kind of experiment: 5-hydroxytryptamine receptor 2A (HTR2A) small molecule agonists, cell-based qHTS assay (AID 1963587). Further: nearly all actives have a fitted effect of over 30% in size. Further: potency means the concentration at half of the fitted maximal effect. A digest of the protocol:
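CHO cells stably expressing human HTR2A, plated 18 h, loaded with calcium dye 1 h at 37 C. Agonist mode: compounds added and intracellular calcium fluorescence recorded kinetically for 2 min at 1 sec intervals.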

In assay [11] the target is Muscarinic acetylcholine receptor M1 (Homo sapiens) (UniProt P11229). Kind of assay: Cholinergic receptor muscarinic 1 (CHRM1) small molecule antagonists, cell-based qHTS assay (AID 1963588). Further: nearly all actives have a fitted effect of over 40% in size. The procedure, abridged: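 Compounds were tested at 15 concentrations in three independent runs. Dye-loaded CHRM1-CHO cells were exposed 5 min at room temperature before stimulation by acetylcholine added at 50nM. Intracellular calcium was read kinetically on FDSS for 3 min.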

Assay [12] has the same target. Kind of assay: Cholinergic receptor muscarinic 1 (CHRM1) small molecule agonists, cell-based qHTS assay (AID 1963589). Further: nearly all actives have a fitted effect of over 35% in size. A digest of the protocol: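 Calcium flux read-out: kinetic fluorescence at 1 sec intervals after pin-tool compound addition to dye-loaded CHRM1-CHO cells (human M1). Agonist mode; 15 concentrations tested in triplicate independent runs.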
Assay [13] in a line: cAMP Responsive Elements (CRE) small molecule agonists, cell-based qHTS assay (AID 1963590). The procedure, abridged:
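Beta-lactamase reporter readout: LiveBLAzer B/G FRET substrate, 2 h at room temperature, added after 3 h compound treatment of CRE-bla HEK 293T cells at 37 C/5% CO2.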

A short description of assay [14]: cAMP Responsive Elements (CRE) small molecule antagonists, cell-based qHTS assay (AID 1963591; active means well fitted inhibition curve with a large enough effect in the signal ratio in the repeat runs, not every such curve was filed as active; the % refers to the signal ratio). A digest of the protocol: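 HEK293T CRE-bla; 18 h preincubation; compound pin-transfer; NKH477 0.25 uM final, 3 h, 37 C; LiveBLAzer FRET substrate 2 h RT.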
The target of assay [15] is Beta-2 adrenergic receptor (Homo sapiens) (UniProt P07550). Kind of assay: Adrenergic beta2 receptor (ADRB2) small molecule antagonists, cell-based qHTS assay (AID 1963592). Further: nearly all actives have a fitted effect of over 50% in size. Further: potency means the concentration at half of the fitted maximal effect. A digest of the protocol:
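Assay format: CHO-ADRB2 cells, 18-20hr seeding at 37C/5% CO2, then compound plus 1nM isoproterenol agonist mix for 0.5hr RT. Homogeneous time-resolved fluorescence cAMP detection after 1hr, expressed as 665/615 nm ratio.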

In assay [16] the target is D(2) dopamine receptor (Homo sapiens) (UniProt P14416). Kind of assay: Dopamine D2 receptor (DRD2) small molecule antagonists, cell-based qHTS assay (AID 1963595; active means well fitted inhibition curve with a large enough effect in the signal ratio in the repeat runs, with a control signal flat; the % refers to the signal ratio). The procedure, abridged: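 HTRF cAMP read-out at 665 and 620 nm emission (340 nm excitation). Antagonist mode: compounds were tested against 12 nM quinpirole in DRD2-HEK293 cells, with 200 nM NKH477 raising cAMP and 0.1 mM Ro20-1724 blocking its breakdown.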

Assay [17] is described as follows: p53 small molecule agonists, cell-based qHTS assay with rat liver microsomes: qHTS cell viability counter screen (AID 1963580). Further: nearly all actives have a fitted effect of over 45% in size. The procedure, abridged: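 After the beta-lactamase ratio was read, CellTiter-Glo was added to the same wells and luminescence measured at 30 min; cells had been treated 16 h at 37 C with compounds, rat liver microsomes and NADPH (0.5 mg/mL final each).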

Assay [18] addresses Beta-2 adrenergic receptor (Homo sapiens) (UniProt P07550). As to the kind of experiment: Adrenergic beta2 receptor (ADRB2) small molecule agonists, cell-based qHTS assay (AID 1963593).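 Further: CHO cells stably overexpressing human ADRB2.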 A digest of the protocol:
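CHO cells stably over-expressing ADRB2 were plated overnight at 37C, then dosed with compounds plus a stimulation mix containing 100uM IBMX and 25uM Ro-20-1724 for 0.5hr at room temperature. cAMP was measured by HTRF competition, 1hr.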

The target of assay [19] is D(2) dopamine receptor (Homo sapiens) (UniProt P14416). As to the kind of experiment: Dopamine D2 receptor (DRD2) small molecule agonists, cell-based qHTS assay (AID 1963594). Further: nearly all actives have a fitted effect of over 35% in size. A digest of the protocol:
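HEK293 cells stably expressing human DRD2, pre-treated with PDE inhibitor Ro20-1724 (0.1 mM final) and compound 10 min at room temperature, then stimulated with NKH477 (200nM […]) for 30 min. cAMP read by HTRF (665/620 nm).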

Assay [20] in a line: p53 small molecule agonists, cell-based qHTS assay with human liver microsomes: qHTS cell viability counter screen (AID 1963579). Further: nearly all actives have a fitted effect of over 45% in size. A digest of the protocol: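 Metabolically activated exposure: compounds, human liver microsomes and NADPH (0.5 mg/mL final apiece) were added to p53RE-bla cells seeded 5 h earlier, left 16 h at 37 C, and then assessed for viability by CellTiter-Glo luminescence.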

Results filed as inconclusive are left out. The source made the active and inactive calls. Unless noted, the call rests on the fitted dose curve.

Chain of Beta-2 adrenergic receptor (Homo sapiens) (P07550 whole entry, looked up): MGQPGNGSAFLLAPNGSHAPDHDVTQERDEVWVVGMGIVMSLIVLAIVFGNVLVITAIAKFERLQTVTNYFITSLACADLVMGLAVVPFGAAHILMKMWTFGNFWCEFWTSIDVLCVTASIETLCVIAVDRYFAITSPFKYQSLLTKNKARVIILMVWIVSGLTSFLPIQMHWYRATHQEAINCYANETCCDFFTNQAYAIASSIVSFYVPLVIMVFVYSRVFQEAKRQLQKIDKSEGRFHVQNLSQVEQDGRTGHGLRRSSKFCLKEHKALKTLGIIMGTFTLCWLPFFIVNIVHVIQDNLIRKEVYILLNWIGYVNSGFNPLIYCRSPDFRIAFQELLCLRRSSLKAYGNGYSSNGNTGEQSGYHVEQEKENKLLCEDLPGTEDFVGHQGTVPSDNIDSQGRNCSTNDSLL
Chain of Muscarinic acetylcholine receptor M1 (Homo sapiens) (P11229 whole entry, looked up): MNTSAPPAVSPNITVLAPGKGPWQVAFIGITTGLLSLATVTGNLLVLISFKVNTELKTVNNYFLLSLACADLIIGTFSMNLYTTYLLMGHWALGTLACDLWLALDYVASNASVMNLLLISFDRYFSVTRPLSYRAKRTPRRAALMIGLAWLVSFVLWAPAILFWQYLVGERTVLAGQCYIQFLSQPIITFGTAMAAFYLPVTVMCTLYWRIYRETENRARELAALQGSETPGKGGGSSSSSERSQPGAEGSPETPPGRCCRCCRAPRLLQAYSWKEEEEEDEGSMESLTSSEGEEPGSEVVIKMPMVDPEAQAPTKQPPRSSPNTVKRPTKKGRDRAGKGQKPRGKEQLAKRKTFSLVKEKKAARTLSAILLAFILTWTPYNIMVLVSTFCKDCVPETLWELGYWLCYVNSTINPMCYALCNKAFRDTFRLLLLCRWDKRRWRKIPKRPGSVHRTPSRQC
Chain of D(2) dopamine receptor (Homo sapiens) (P14416 whole entry, looked up): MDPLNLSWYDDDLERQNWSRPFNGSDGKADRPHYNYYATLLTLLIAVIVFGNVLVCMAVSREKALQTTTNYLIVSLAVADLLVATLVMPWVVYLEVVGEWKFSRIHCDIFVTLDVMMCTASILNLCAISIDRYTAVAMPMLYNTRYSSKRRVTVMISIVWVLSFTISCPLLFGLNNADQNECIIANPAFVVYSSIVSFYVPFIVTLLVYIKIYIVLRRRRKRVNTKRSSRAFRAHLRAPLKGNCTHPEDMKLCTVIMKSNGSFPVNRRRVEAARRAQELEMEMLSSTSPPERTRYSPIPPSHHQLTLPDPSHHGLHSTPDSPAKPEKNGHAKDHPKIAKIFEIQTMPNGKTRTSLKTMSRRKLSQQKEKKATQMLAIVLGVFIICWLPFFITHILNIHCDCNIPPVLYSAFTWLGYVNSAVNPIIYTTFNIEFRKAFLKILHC
Chain of 5-hydroxytryptamine receptor 2A (Homo sapiens) (P28223 whole entry, looked up): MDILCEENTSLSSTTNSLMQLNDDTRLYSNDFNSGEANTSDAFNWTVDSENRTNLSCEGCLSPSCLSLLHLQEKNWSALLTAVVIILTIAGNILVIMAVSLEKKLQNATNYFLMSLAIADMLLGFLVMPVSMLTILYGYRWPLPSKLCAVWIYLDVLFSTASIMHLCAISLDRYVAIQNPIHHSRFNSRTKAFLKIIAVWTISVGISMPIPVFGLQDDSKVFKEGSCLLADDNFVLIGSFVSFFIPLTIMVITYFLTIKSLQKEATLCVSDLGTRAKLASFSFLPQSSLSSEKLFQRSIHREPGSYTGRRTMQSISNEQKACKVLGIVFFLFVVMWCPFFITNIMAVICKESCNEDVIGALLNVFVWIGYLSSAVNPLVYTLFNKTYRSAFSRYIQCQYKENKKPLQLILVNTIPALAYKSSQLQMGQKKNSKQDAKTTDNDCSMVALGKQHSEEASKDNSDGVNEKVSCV
Chain of KiSS-1 receptor (Homo sapiens) (Q969F8 whole entry, looked up): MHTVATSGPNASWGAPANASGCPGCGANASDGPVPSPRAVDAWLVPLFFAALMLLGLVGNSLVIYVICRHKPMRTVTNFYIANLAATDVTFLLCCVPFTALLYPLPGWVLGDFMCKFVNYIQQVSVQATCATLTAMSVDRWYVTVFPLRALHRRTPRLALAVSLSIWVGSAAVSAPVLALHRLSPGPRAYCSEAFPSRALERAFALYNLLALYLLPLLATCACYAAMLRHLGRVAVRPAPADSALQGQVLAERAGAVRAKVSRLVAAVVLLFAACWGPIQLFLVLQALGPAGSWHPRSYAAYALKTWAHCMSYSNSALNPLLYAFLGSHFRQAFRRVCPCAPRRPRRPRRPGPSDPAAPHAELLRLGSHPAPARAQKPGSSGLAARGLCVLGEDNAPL
Chain of Gonadotropin-releasing hormone receptor (Homo sapiens) (P30968 whole entry, looked up): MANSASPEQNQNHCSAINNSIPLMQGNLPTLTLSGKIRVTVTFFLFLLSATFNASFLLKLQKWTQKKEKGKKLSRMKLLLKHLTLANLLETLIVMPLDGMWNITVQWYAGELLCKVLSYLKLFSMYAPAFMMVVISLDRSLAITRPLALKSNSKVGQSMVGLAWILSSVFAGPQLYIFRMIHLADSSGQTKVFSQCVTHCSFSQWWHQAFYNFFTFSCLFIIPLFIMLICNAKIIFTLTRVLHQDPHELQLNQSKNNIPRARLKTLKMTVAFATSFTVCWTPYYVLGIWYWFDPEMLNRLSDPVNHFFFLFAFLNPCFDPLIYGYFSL

With `O=NN1CCNCC1`, in assay [1], the Potency was 76.1 µM (active). For the same compound, the Potency result in assay [2], in assay [3], in assay [4], in [5], in assay [6] and in assay [7] was “inactive” in each case. Also, the Potency entry in assay [8], in [9], in assay [10], in assay [11], in [12] and in assay [13] was “inactive” throughout. Besides, the Potency result in assay [14], in assay [15] and in assay [16] was “inactive” throughout.

Consider `O=C(O)CCCCCCNC1c2ccccc2CCc2ccccc21`, for which the Potency result in assay [1], in assay [2], in [3], in [4], in [5] and in [6] was “inactive” each time. Besides, the Potency entry in [17], in [9], in [10], in [11], in assay [12] and in assay [13] was “inactive” throughout. Also, the Potency entry in assay [14], in [18] and in assay [19] was “inactive” in each case.

In the case of `CC[C@H]1C[C@@H]2C[C@H]3c4[nH]c5ccc(OC)cc5c4CCN(C2)[C@@H]13`, the figures for the Potency in assay [1] and in assay [9] were 67.4 µM (active) and 0.293 µM (active), respectively. Also, the Potency result in [2], in assay [3], in assay [4], in assay [5], in assay [6] and in assay [20] was “inactive” throughout. For the same compound, the Potency result in assay [17], in assay [8], in assay [10], in assay [11], in assay [12] and in assay [19] was “inactive” throughout. Moreover, the Potency entry in [16] is “inactive”.

Consider `CNC(=O)Oc1ccc(N(C)C)c(C)c1`, for which the values for the Potency in [1] and in assay [5] were 24.3 µM (active) and 10.2 µM (active), respectively. In addition, the Potency result in assay [2], in assay [3], in assay [4], in assay [20], in assay [17] and in [7] was “inactive” in each case. The Potency result in [8], in assay [9], in assay [10], in assay [11], in assay [12] and in assay [13] was “inactive” each time. The Potency entry in assay [14], in assay [15], in assay [19] and in [16] was “inactive” each time.

As to `CC(C)C1CCC(Cc2ccc(Cl)cc2)C1(O)Cn1cncn1` (stereo unspecified), the Potency entry in [1], in assay [2], in assay [3], in [4], in assay [5] and in assay [6] was “inactive” each time. For the same compound, the Potency result in assay [8], in assay [12] and in assay [19] was “inactive” throughout. In addition, in assay [9], the Potency is 37.1 µM (active).

For `O=C1c2ccccc2C(=O)C1C(=O)C(c1ccccc1)c1ccc(Cl)cc1` (stereo unspecified), the Potency result in [1], in assay [3], in [4], in assay [5], in assay [6] and in assay [17] was “inactive” throughout. The Potency entry in assay [8], in [12], in assay [14], in [15] and in assay [16] was “inactive” throughout. Moreover, the Potency is 17.4 µM (active) in [2], 4.21 µM (active) in [9] and 49 µM (active) in assay [10].

Consider `C[C@H]1CCC[C@H](O)CCCCCc2cc(O)cc(O)c2C(=O)O1`, for which the Potency result in [1], in assay [2], in assay [3], in assay [4], in assay [6] and in assay [20] was “inactive” each time. Moreover, the Potency result in assay [17], in assay [7], in assay [8], in assay [11], in [12] and in [14] was “inactive” throughout. Further, the Potency result in assay [19] and in assay [16] was “inactive” each time.

For `Cc1nnc2n1-c1sc(CCC(=O)N3CCOCC3)cc1C(c1ccccc1Cl)=NC2`, the Potency entry in assay [1], in [2], in assay [3], in assay [4], in assay [5] and in assay [6] was “inactive” in each case. For the same compound, the Potency entry in [20], in assay [7], in assay [8], in [10], in [11] and in [12] was “inactive” each time. Moreover, the Potency result in assay [16] is “inactive”. In addition, in assay [15], the Potency was 29.8 µM (active).
